Measurements published in PubChem BioAssay (EPA / NIEHS).
Values joined by “and” are separate entries in the source; they are usually repeats but may differ in a detail not shown here. Equal entries are not always repeated. The source holds several records for some structures; these can differ, active in one and inactive in another. Active and inactive are the calls of the source. How the source made its calls: active means hit-call score of the fitted dose curve at least 0.9, where 1 is the maximum; inactive means score below 0.9.

Read-out: growth arrest and DNA damage 45 (GADD45A), GADD45A (gene 1647)
Test: LTEA_HepaRG_GADD45A: Life Technologies and Expression Analysis (LTEA) Assay for growth arrest and DNA damage 45 (GADD45A) using HepaRG (AID 2283458)
Settings: mRNA level, 48 h; actives raise or lower the signal
Protocol: LTEA_HepaRG is a cell based, multiplexed-readout assay that uses HepaRG, a human liver cell line, with measurements taken at 48 hours after chemical dosing on a 96-well plate.LTEA_HepaRG_GADD45A is one of 102 assay component(s) measured in the LTEA HepaRG cell culture assay. It is a marker of Oxidative Stress.Data from the assay component LTEA_HepaRG_GADD45A was analyzed into 1 endpoint. This assay endpoint, LTEA_HepaRG_GADD45A, was analyzed with bidirectional fitting relative to DMSO as the negative control and baseline of activity. Using a type of inducible reporter, measures of mRNA induction for gain or loss-of-signal activity can be used to understand regulation of transcription factor activity. To generalize the intended target to other relatable targets, this assay endpoint is annotated to the cell cycle intended target family, where the subfamily is Oxidative Stress.
A total of 1060 chemcials from the ToxCast library were tested in eight-point concentration-response experiments. Cell culture and cytotoxicity assays were conducted at Thermo Fisher Scientific's Custom Services facility (Madison, WI). A single lot of human HepaRG cells (Thermo Fisher Scientific, Frederick, MD) was used for the cell culture experiments. 96-well format collagen type I coated plates of human HepaRG cells were prepared using established methods. Briefly, cryopreserved HepaRG cells were thawed, plated at a density of approximately 100,000 cells/well in HepaRG Thaw, Plate, and General Purpose media (HPRG770, Thermo Fisher Scientific), and incubated for 48 hours. 0.5% DMSO was selected as vehicle control to balance the requisite need of DMSO in HepaRG cultures to maintain differentiation (for example, baseline metabolism, proportions of hepatocytes vs. cholangiocytes), while enabling further hepatic receptor pathway activation (for example, PXR and CAR) in response to chemical exposure. 48 hours after plating, the culture medium was replaced with HepaRG Serum-Free Incudtion Media. Cells were exposed to each test chemical in duplicate and maintained in CO2 incubators for another 48 hours. Chemical plates were thawed to room temperature and 200x concentrations of treatment groups were prepared. 8-point conentration-reponse curves were made with the highest exposure at 100 uM, followed by half-log dilutions, all in 0.5% DMSO. Each test plate contained variouse controls, induction positive controls (1mM phenobarbital), cytotoxicity positive controls ([…] aflatoxin B1), vehicle controls (0.5% DMSO), and total lysis controls (0.5% DMSO). Cell morphology images were taken using an Essen IncuCyte FLR automated microscope, with six 96-well plates imaged in about 24 minutes. Images were captured and exported and JPEG files. Spent culture media was transfered to black-well plates for the LDH assay, and remaining media was sorted at -80 C for later use. Cells were treated with RLT buffer and frozen until shipped for gene expression analysis. Total RNA was isolated from the cell suspension in 75 uL of Buffer RLT (Qiagen, Germantown, MD 20874) by Quintiles/Expression Analysis (Durham, NC) using a custom isolation procedure. Total RNA from each plate well was transferred to a preamplification plate. Fluidigm's 96.96 Dynamic ArrayTM (Fluidigm, Amsterdam, the Netherlands) technology was used for gene expression analyses by quantitative reverse transcription polymerase chain reaction (qRT-PCR, performed by Quintiles/Expression Analysis, Durham, NC)89. Standard TaqManTM Assays (Applied Biosystems/ThermoFisher Scientific, Foster City, CA) were used to assess the expression of 93 genes selected based on their selectivity and sensitivity to important hepatic receptors known to be modulated by environmental chemicals; importance in human hepatocyte functionality; and hepatotoxicity. […]

Compound | outcome | AC50
CC1(C)C(C=C(Cl)Cl)C1C(=O)OCc1cccc(Oc2ccccc2)c1 (stereo not given) | inactive | 
N[C@@H](Cc1cc(I)c(Oc2ccc(O)c(I)c2)c(I)c1)C(=O)O | inactive | 
S=C(S)NCCNC(=S)S.[Mn+2].[S-]C([S-])=NCCN=C([S-])[S-].[Zn+2] | inactive | 3.61 µM (active) and 2.03 µM (active)
C#CCOC(=O)[C@@H](C)Oc1ccc(Oc2ncc(Cl)cc2F)cc1 |  | 12.4 µM (active)
c1ccc(Nc2ccccc2)cc1 | inactive | 
N#CSCSc1nc2ccccc2s1 | inactive | 
CCCCOC(=O)C(C)Oc1ccc(Oc2ccc(C(F)(F)F)cn2)cc1 (stereo not given) | inactive | 
CCSC(=O)N(CC(C)C)CC(C)C | inactive | 
CCC(C)OC(=O)N1CCCCC1CCO (stereo not given) | inactive | 
CCCOC(=O)NCCCN(C)C | inactive | 
CSC(=O)c1cccc2nnsc12 | inactive | 
COc1c(Cl)ccc(Cl)c1C(=O)O | inactive | 
Oc1ccc(C(c2ccc(O)cc2)C(Cl)(Cl)Cl)cc1 |  | 90.9 µM (active)
C=CCOC(Cn1ccnc1)c1ccc(Cl)cc1Cl (stereo not given) |  | 59.1 µM (active)
CCOC(=O)c1ccc(O)cc1 | inactive | 
CCOC(=O)COc1cc(-n2ncc(C(F)(F)F)c(C)c2=O)c(F)cc1Cl | inactive | 
CCOC(=O)C(C)Oc1ccc(Oc2nc3ccc(Cl)cc3o2)cc1 (stereo not given) | inactive | 
CCCCOC(=O)[C@@H](C)Oc1ccc(Oc2ccc(C(F)(F)F)cn2)cc1 | inactive | 
CCN(CC)C(=O)c1cccc(C)c1 | inactive | 
S=C([S-])NCCNC(=S)[S-].[Mn+2] |  | 5.52 µM (active)

Compound | outcome | AC50
CCNc1nc(N)nc(Cl)n1 | inactive | 
C[C@]12CC[C@@H]3c4ccc(O)cc4C[C@@H](CCCCCCCCCS(=O)CCCC(F)(F)C(F)(F)F)[C@H]3[C@@H]1CC[C@@H]2O (stereo not given in full) |  | 0.105 µM (active)
CCOC(=O)NCCOc1ccc(Oc2ccccc2)cc1 |  | 79.5 µM (active)
OB(O)O | inactive | 
CC(C)(C)[C@@H](O)[C@@H](Cc1ccc(Cl)cc1)n1cncn1 | inactive | 
CCCOC(=O)c1ccc(C(=O)OCCC)nc1 | inactive | 
CCCN(CCC)c1c([N+](=O)[O-])cc(C(F)(F)F)c(N)c1[N+](=O)[O-] | inactive | 
Cc1nn(C)c(Oc2ccccc2)c1C=NOCc1ccc(C(=O)OC(C)(C)C)cc1 |  | 4.15 µM (active)
O=C(O)C1(C(=O)Nc2ccc(Cl)cc2Cl)CC1 |  | 80.7 µM (active)
CC(C)(c1ccc(O)cc1)c1ccc(O)cc1 | inactive | 
CN(C)C(=O)Nc1ccc(Cl)c(Cl)c1 | inactive | 
COC(=O)CSc1cc(N=c2sc(=O)n3n2CCCC3)c(F)cc1Cl | inactive | 
COCCO | inactive | 
c1ccc2[nH]c(-c3cscn3)nc2c1 | inactive | 
CC(=O)S[C@@H]1CC2=CC(=O)CC[C@]2(C)[C@H]2CC[C@@]3(C)[C@@H](CC[C@@]34CCC(=O)O4)[C@H]12 | inactive | 
CC(=O)[C@H]1CC[C@H]2[C@@H]3CCC4=CC(=O)CC[C@]4(C)[C@H]3CC[C@]12C |  | 47.8 µM (active)
CCCCCOC(=O)COc1cc(N2C(=O)C3=C(CCCC3)C2=O)c(F)cc1Cl | inactive | 
CCCCC(CC)CN1C(=O)C2C3C=CC(C3)C2C1=O (stereo not given) | inactive | 
CCCCC(CC)COC(=O)c1ccccc1C(=O)O (stereo not given) | inactive | 
